From PubChem BioAssay (EPA / NIEHS)
Records with an inconclusive call do not appear. Where a structure was tested more than once in an assay, its records may differ in their call. Active and inactive are the calls of the source. How the source made its calls, unless noted: active means hit-call score of the fitted dose curve at least 0.9, where 1 is the maximum; inconclusive means response in the unintended direction; inactive means score below 0.9.

Columns and labels:
[1] = target: Retinoic acid receptor RXR-alpha (Homo sapiens) (UniProt P19793); assay: OT_NURR1_NURR1RXRa_0480: Odyssey Thera (OT) 8-hour HEK293T Protein Complementation Assay for Nurr1/retinoid X receptor (RXR) (AID 2283385)
Summary of the method: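 Interaction of bait and prey reconstitutes a functional reporter, whose fluorescence was measured in HEK293T cells dosed with compound for 8 hours. Signal gain relative to DMSO defined the single endpoint.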

[2] = target: Retinoic acid receptor RXR-alpha (Homo sapiens) (UniProt P19793); assay: OT_NURR1_NURR1RXRa_1440: Odyssey Thera (OT) 24-hour HEK293T Protein Complementation Assay for Nurr1/retinoid X receptor (RXR) (AID 2283386)
Summary of the method: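 Steps: fragment-tagged Nurr1 and RXRα expressed in HEK293T; compounds added; after 24 h, complemented reporter quantified by fluorescence intensity; signal increase over DMSO fitted as the single endpoint.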

[3] = target: Peroxisome proliferator-activated receptor gamma (Homo sapiens) (UniProt P37231); assay: OT_PPARg_PPARgSRC1_0480: Odyssey Thera (OT) 8-hour Protein-Complementation Assay for Peroxisome Proliferator-activated Receptor Gamma / SRC-1 Co-activator (AID 2283387);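 further: nuclear to cytoplasmic split Venus YFP fluorescence ratio reporting PPARg SRC-1 interaction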
Summary of the method: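 Read-out: 488 nm N/C fluorescence ratio from complemented Venus YFP fragments, ≥350 cells per image, gain-of-signal fitted against DMSO baseline. Fusions of PPARg/SRC-1 with IFP1/IFP2 expressed transiently in HEK293T; compounds applied 8 h.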

[4] = target: Peroxisome proliferator-activated receptor gamma (Homo sapiens) (UniProt P37231); assay: OT_PPARg_PPARgSRC1_1440: Odyssey Thera (OT) 24-hour Protein-Complementation Assay for Peroxisome Proliferator-activated Receptor Gamma/ SRC-1 Co-activator (AID 2283388);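 further: nuclear to cytoplasmic ratio of reconstituted Venus YFP fluorescence in fixed imaged cells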
Summary of the method: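 Transient HEK293T, YFP fragments 1-158/159-239 (mutant IFP1/IFP2) fused to PPARg/SRC-1; 24 h dosing; fix 4% formaldehyde, Draq5; Opera imaging 488/635 nm; N/C ratio, gain vs DMSO.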

[5] = CEETOX_H295R_11DCORT: CeeTox H295R High-throughput Steroidogenesis Assay for 11-Deoxycortisol (11DCORT) (AID 2283432; active means hit-call score of the fitted dose curve at least 0.9, where 1 is the maximum; inactive means score below 0.9;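 on AC50: 11-deoxycortisol secreted into the medium measured by LC-MS/MS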); conditions: actives raise or lower the signal
Summary of the method: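 H295R cells; 10 uM forskolin prestim 48 h; compound in 0.1% DMSO 48 h; media extracted with MTBE; 11-deoxycortisol by LC-MS/MS, 7-point standard curve; gain/loss vs DMSO baseline; viability by MTT in same wells.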

[6] = CEETOX_H295R_OHPREG: CeeTox H295R High-throughput Steroidogenesis Assay for OH-Pregnenolone (OHPREG) (AID 2283434; active means hit-call score of the fitted dose curve at least 0.9, where 1 is the maximum; inactive means score below 0.9); conditions: actives raise or lower the signal
Summary of the method: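 Secreted 17alpha-hydroxypregnenolone measured by HPLC-MS/MS after liquid-liquid extraction. Human adrenal H295R cells received 48 h forskolin (10 uM) stimulation before 48 h chemical exposure at 0.1% final DMSO; MTT viability in same wells; bidirectional fit against DMSO.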

[7] = CEETOX_H295R_OHPROG: CeeTox H295R High-throughput Steroidogenesis Assay for OH-Progesterone (OHPROG) (AID 2283435; active means hit-call score of the fitted dose curve at least 0.9, where 1 is the maximum; inactive means score below 0.9;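 further: 17alpha-hydroxyprogesterone secreted into medium measured by HPLC-MS/MS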); conditions: actives raise or lower the signal
Summary of the method: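 Steps: seed H295R cells and adhere overnight; stimulate with 10 uM forskolin for 48 h; replace with chemical-containing medium (0.1% DMSO) for 48 h; extract medium with MTBE; quantify 17alpha-hydroxyprogesterone by reverse-phase C18 HPLC-MS/MS against a 7-point curve.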

[8] = CEETOX_H295R_ANDR: CeeTox H295R High-throughput Steroidogenesis Assay for Androstenedione (ANDR) (AID 2283436; active means hit-call score of the fitted dose curve at least 0.9, where 1 is the maximum; inactive means score below 0.9); conditions: actives raise or lower the signal
Summary of the method: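 Medium from 48 h chemical-treated H295R adrenal cells was extracted with MTBE and androstenedione measured by LC-MS/MS. Activity was fit in both directions relative to DMSO. Cytotoxic concentrations were re-tested after dilution until MTT viability reached ≥70%.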

[9] = CEETOX_H295R_CORTIC: CeeTox H295R High-throughput Steroidogenesis Assay for Corticosterone (CORTIC) (AID 2283437; active means hit-call score of the fitted dose curve at least 0.9, where 1 is the maximum; inactive means score below 0.9); conditions: actives raise or lower the signal
Summary of the method: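 Medium corticosterone was quantified by tandem mass spectrometry following 48 hours of chemical exposure (0.1% DMSO) in human H295R cells previously stimulated 48 hours with 10 uM forskolin. Viability checked by MTT; chemicals diluted and retested when viability fell below 70%.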

[10] = CEETOX_H295R_CORTISOL: CeeTox H295R High-throughput Steroidogenesis Assay for Cortisol (AID 2283438; active means hit-call score of the fitted dose curve at least 0.9, where 1 is the maximum; inactive means score below 0.9;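 further: cortisol secreted into medium quantified by LC-MS/MS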); conditions: actives raise or lower the signal
Summary of the method: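 Cortisol synthesis by H295R cells is measured 48 h after chemical dosing, following a 48 h stimulation with 10 uM forskolin. Hormone is extracted and quantified by HPLC-MS/MS, and activity is fitted bidirectionally against the DMSO control.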

Measured: AC50

Retinoic acid receptor RXR-alpha (Homo sapiens), sequence (P19793 whole entry, looked up, the tested form may be a part): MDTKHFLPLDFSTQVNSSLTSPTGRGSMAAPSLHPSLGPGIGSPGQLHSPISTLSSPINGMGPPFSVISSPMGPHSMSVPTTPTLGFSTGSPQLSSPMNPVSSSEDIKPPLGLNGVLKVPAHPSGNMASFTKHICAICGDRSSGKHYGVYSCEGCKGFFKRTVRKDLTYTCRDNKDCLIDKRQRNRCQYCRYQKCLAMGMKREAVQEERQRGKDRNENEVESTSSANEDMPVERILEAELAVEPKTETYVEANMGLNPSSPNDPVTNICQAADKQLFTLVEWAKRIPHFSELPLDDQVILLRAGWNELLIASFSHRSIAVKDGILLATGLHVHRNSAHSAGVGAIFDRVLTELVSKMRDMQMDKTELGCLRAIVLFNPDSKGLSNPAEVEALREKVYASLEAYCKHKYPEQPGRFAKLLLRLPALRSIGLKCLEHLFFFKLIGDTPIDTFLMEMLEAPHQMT
Peroxisome proliferator-activated receptor gamma (Homo sapiens), sequence (P37231 whole entry, looked up, the tested form may be a part): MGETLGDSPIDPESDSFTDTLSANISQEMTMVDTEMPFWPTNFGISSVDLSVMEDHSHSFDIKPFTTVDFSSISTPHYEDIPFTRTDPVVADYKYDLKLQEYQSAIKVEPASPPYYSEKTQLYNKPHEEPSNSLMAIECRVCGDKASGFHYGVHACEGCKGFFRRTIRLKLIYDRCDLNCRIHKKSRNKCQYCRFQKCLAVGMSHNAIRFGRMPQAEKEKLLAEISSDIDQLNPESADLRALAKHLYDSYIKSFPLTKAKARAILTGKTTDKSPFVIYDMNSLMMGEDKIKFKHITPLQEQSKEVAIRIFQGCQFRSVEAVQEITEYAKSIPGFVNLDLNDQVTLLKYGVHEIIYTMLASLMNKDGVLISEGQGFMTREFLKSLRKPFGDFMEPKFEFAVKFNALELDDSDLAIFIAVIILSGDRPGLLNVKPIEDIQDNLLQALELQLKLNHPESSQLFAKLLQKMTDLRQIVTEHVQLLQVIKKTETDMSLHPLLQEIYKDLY

CC(C)=CCCC(C)CCO (stereo not drawn)
inactive: [1] | [2] | [3] | [4]
active: [1] 90.2 µM

CCOC(=O)CC(CC(=O)OCC)(OC(C)=O)C(=O)OCC
inactive: [1] | [2] | [3] | [4]

Cc1ccc(C)c(O)c1
inactive: [1] | [2] | [3] | [4]

Cc1[nH]cnc1C[C@H]1CCc2c(C)c3ccccc3n2C1=O
inactive: [1]

Cn1c(=O)c2c(ncn2C)n(C)c1=O
inactive: [1] | [2] | [3] | [4]

CC[C@H]1OC(=O)[C@H](C)[C@@H](O[C@H]2C[C@@](C)(OC)[C@@H](O)[C@H](C)O2)[C@H](C)[C@@H](O[C@@H]2O[C@H](C)C[C@H](N(C)C)[C@H]2O)[C@](C)(O)C[C@@H](C)C(=O)[C@H](C)[C@@H](O)[C@]1(C)O
inactive: [1] | [2] | [3] | [4]

CCCCC(CC)COC(=O)CCCCCCCCC(=O)OCC(CC)CCCC (stereo not drawn)
inactive: [1] | [2] | [3] | [4]

Cn1cnc([N+](=O)[O-])c1Sc1ncnc2nc[nH]c12
inactive: [1] | [2] | [3] | [4]

CC1(C)C(=O)N(Br)C(=O)N1Br
inactive: [1] | [2] | [3] | [4]

CC(O)CN(CCN(CC(C)O)CC(C)O)CC(C)O (stereo not drawn)
inactive: [1] | [2] | [3] | [4]

Oc1ccc2c(c1)-c1ccccc1C2
inactive: [1] | [2] | [3] | [4]
active: [5] 40 µM | [6] 33.7 µM | [7] 13.5 µM | [8] 42.3 µM | [9] 11.5 µM | [10] 81.5 µM

COc1ccc(/C=C/S(=O)(=O)NC(=O)c2ccc(C)cc2Cl)cc1
active: [1] 24 µM | [2] 29 µM | [4] 60.6 µM | [7] 17.7 µM
not listed: [8]
inactive: all other assays above

CC(C)=CCC/C(C)=C/CO
inactive: [1] | [2] | [3] | [4]

Cc1ccc(S(=O)(=O)O)cc1C
inactive: [1] | [2] | [3] | [4]

O=C1OC(=O)C2C3C=CC(C3)C12 (stereo not drawn)
inactive: [1] | [2] | [3] | [4]

COCCOCCOCCOC
inactive: [1] | [2] | [3] | [4]

O=C(O)c1cccc(Oc2ccccc2)c1
inactive: [1] | [2] | [3] | [4]

O=C(O)c1cc(N=Nc2ccc(S(=O)(=O)Nc3ccccn3)cc2)ccc1O
inactive: [1] | [2] | [3] | [4]

O=C(CCCCCCCCc1cccnc1)N1CCC(C=C(c2ccccc2)c2ccccc2)CC1
inactive: [1] | [3] | [4]
active: [2] 12 µM

CCNc1ccccc1
inactive: [1] | [2] | [3] | [4]

CCOCCO
inactive: [1] | [2] | [3] | [4]

On1ccccc1=S
inactive: [1] | [2] | [3] | [4]

O=C(O)CCN(C1(C(=O)NO)CCCC1)S(=O)(=O)c1ccc(Oc2ccc(F)cc2)cc1
inactive: [1] | [2] | [3] | [4]

CC(=O)OCCC(C)C
inactive: [1] | [2] | [3] | [4]

COC(=O)CC(=O)OC
inactive: [1] | [2] | [3] | [4]

Nc1cccc(N)c1
inactive: [1] | [2] | [3] | [4]
